# Only some compounds are listed: those with a hit (about 3.5% of all), similar ones and a draw of the others.
# Pf apPOL block: Pf-apPOL inhibitors, biochemical, fluorescence. Recombinant Pf-apPOL, molecular beacon fluorescence, 1.5 h. 210,000 tested, 0.25% active. AID 1794808, 2022. inhibition, % at 10 µM. Plasmodium falciparum apicoplast DNA polymerase (apPOL)
# mHTT-CaM PPI inh: mutant huntingtin-calmodulin interaction inhibitors – biochemical, AlphaScreen, primary screen; P42858; AlphaScreen His-mHTT/GST-CaM binding, luminescence; inhibition, % at 15 µM; 190,000 tested, 3.6% active; AID 1671202, 2021;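 further: 0% = both proteins with DMSO and 100% = one protein alone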
# An asterisk follows results filed as active; . = no result shown. No stated cut-off is given here; in the data, active means inhibition above about 50%; inactive means the rest.
SMILES,Pf apPOL block,mHTT-CaM PPI inh
CN(C)CCNC(=O)c1ccn2c(-c3cccc(Cl)c3)nnc2c1,-5,2
COc1ccc(C(=O)N2CCC(COc3ccc(C(=O)N4CCCC4)cc3)CC2)cc1F,-1,4
O=S(=O)(Nc1ccc(F)cc1)c1ccccc1,-11,-10
COc1ccc(C(=O)Nc2nnc(C3CC(=O)N(c4ccccc4)C3)o2)cc1OC (stereo not given),-2,61*
COc1ccc(NC(=O)C2CCN(c3ccc(Cl)cc3Cl)C2=O)cc1OC (stereo not given),-1,17
Cc1ccnc(N2CCCC(C(=O)NCC3CCN(Cc4ccccc4F)CC3)C2)n1 (stereo not given),-1,0
COc1cc(C(=O)N2N=C(c3ccccc3)CC2c2ccc(N(C)C)cc2)cc(OC)c1OC (stereo not given),-1,97*
O=C1C2C(C(=O)N1C13CC4CC(CC(C4)C1)C3)C1C=CC2C12CC2 (stereo not given),-4,2
Clc1ccc(OCCn2cnc3ccccc32)c(Cl)c1,-6,0
Cc1cc(C)n(C(=O)CC(Cl)=C(Cl)Cl)n1,.,-2
CCn1c(N2CCC(C(=O)NCCC3=CCCCC3)CC2)cc(=O)n(C)c1=O,5,51*
CC(=O)Nc1c2c(nn1-c1cccc(Cl)c1)CSC2,-7,35
COCCNC(=O)c1nn(-c2ccccc2OC)c(=O)c2ccccc12,-1,-6
Cc1ccc(C2C(C#N)=C(N)Oc3n[nH]c(-c4ccccc4)c32)s1 (stereo not given),-3,13
COc1cccc(C=C2Oc3cc(OCC(C)=O)ccc3C2=O)c1,0,6
CCOc1ccc2c(c1)-c1c(ssc1=S)C(C)(C)N2,.,51*
CCC(=O)NC(c1ccccc1)c1cc([N+](=O)[O-])c2cccnc2c1O (stereo not given),1,100*
O=[N+]([O-])c1ccc(-c2csc(CSc3nnc(SCC4CC4)s3)n2)cc1,-8,.
CC1CC(OCC(O)CN)CC(C)(C)C1 (stereo not given),-5,2
O=C(Nc1ccccc1C(F)(F)F)N1CC(c2nc(-c3cccc(Cl)c3)no2)C1,-4,-18
CCN1CCN(C(=O)c2ccc3c(c2)nnn3Cc2ccc(F)cc2)CC1,-1,0
C=CCc1ccccc1OCC(O)CN1CCN(c2ccccc2F)CC1 (stereo not given),-2,-11
COc1cc(C(=O)n2nnc3ccccc32)cc(OC)c1OC,24,6
O=C(NNC(=S)NC1CCCCC1)c1[nH]ncc1[N+](=O)[O-],.,61*
CC(=O)c1cccc(Nc2nc(-c3ccc(Cl)c(Cl)c3)cs2)c1,1,3
SMILES,Pf apPOL block,mHTT-CaM PPI inh
C=CCNc1nc(N)c(C(=O)C23CC4CC(CC(C4)C2)C3)s1,.,-1
COc1cc(OC)cc(C2=Cc3ccccc3C(CC(C)=O)N2c2ccc(-c3cncnc3)cc2)c1 (stereo not given),-3,50*
COc1ccc(C2C=C(c3cccc(NC(C)=O)c3)Nc3ncnn32)c(OC)c1 (stereo not given),83*,4
CC1CCc2c(sc3nc4c5ccccc5c(NCc5ccco5)nn4c(=O)c23)C1 (stereo not given),0,35
O=C(NCC(O)c1cccc2ccccc12)C1CCCC1 (stereo not given),-4,-2
COc1ccc(C2/C=C\CN(C(=O)C3CC3)[C@@H](Cc3ccccc3)C(=O)N2Cc2ccc(F)cc2)cc1 (stereo not given in full),-1,91*
COc1ccc(Cl)cc1/C=C/c1ccc2cccc(O)c2n1,-7,52*
Cc1ccc(-n2nc(C)c3c2OC(N)=C(C#N)C3c2ccco2)cc1 (stereo not given),-3,60*
O=C(Nc1c2c(nn1-c1cccc(Cl)c1)CSC2)c1c(F)cccc1F,-5,23
CC(=O)c1cc(C#N)c(SC/C=C/c2ccccc2)nc1C,-19,97*
NC(=O)c1ccc(-n2nnnc2SCC(=O)N2CCOCC2)cc1,-8,-6
COc1ccc(-c2cc(C(F)(F)F)n3ncc(C(=O)Nc4ccc(C#N)cc4)c3n2)cc1OC,-2,3
O=C1NC(=Nc2ccccc2)S/C1=C\c1ccc(-c2ccccc2[N+](=O)[O-])o1,-12,44
O=C(c1ccccc1)N1CCC(CCNS(=O)(=O)c2ccc3c(c2)CCCC3)CC1,4,60*
c1ccc(C2=NN3C(C2)c2ccccc2OC32CCCCC2)cc1 (stereo not given),-1,44
Cc1ccccc1-c1noc(C2CCCN2C(=O)Cc2cccs2)n1 (stereo not given),-7,-6
O=C(CCSc1ccccc1)N1CCCC(c2nnc(-c3cccs3)o2)C1 (stereo not given),-7,-16
N#CC1=C(N)OC2=C(C(=O)CC(c3ccccc3)C2)C12C(=O)Nc1ccc(Br)cc12 (stereo not given),-1,46
O=C(/C=C/Nc1cccc(F)c1)c1cccs1,-11,-12
Cc1cccc(C2=NN(C(=O)CN3CCOCC3)C(c3ccc(Cl)cc3)C2)c1 (stereo not given),-2,79*
COC(=O)c1cc(C#N)c(Sc2ncc([N+](=O)[O-])s2)nc1C(OC)OC,6,.
